According to the supplement of paper PMC11732987, “Enantioselective OTUD7B fragment discovery through chemoproteomics screening and high-throughput optimisation” (Communications Chemistry, 2025):

How the values were obtained:
Experiment in all cases: log2 ratio of Biotin-Ahx-Ub-VS probe labelling (fragment/DMSO); higher = less target engagement (more negative = stronger competition), active = hit call of the paper (q ≤ 0.05, log2 ratio ≤ -1)
Settings in all cases: compound concentration: 200 uM; treatment time: 3 h
[1] = biological target: T1, ALG13 (UniProt Q9NP73)
T1 sequence (whole entry): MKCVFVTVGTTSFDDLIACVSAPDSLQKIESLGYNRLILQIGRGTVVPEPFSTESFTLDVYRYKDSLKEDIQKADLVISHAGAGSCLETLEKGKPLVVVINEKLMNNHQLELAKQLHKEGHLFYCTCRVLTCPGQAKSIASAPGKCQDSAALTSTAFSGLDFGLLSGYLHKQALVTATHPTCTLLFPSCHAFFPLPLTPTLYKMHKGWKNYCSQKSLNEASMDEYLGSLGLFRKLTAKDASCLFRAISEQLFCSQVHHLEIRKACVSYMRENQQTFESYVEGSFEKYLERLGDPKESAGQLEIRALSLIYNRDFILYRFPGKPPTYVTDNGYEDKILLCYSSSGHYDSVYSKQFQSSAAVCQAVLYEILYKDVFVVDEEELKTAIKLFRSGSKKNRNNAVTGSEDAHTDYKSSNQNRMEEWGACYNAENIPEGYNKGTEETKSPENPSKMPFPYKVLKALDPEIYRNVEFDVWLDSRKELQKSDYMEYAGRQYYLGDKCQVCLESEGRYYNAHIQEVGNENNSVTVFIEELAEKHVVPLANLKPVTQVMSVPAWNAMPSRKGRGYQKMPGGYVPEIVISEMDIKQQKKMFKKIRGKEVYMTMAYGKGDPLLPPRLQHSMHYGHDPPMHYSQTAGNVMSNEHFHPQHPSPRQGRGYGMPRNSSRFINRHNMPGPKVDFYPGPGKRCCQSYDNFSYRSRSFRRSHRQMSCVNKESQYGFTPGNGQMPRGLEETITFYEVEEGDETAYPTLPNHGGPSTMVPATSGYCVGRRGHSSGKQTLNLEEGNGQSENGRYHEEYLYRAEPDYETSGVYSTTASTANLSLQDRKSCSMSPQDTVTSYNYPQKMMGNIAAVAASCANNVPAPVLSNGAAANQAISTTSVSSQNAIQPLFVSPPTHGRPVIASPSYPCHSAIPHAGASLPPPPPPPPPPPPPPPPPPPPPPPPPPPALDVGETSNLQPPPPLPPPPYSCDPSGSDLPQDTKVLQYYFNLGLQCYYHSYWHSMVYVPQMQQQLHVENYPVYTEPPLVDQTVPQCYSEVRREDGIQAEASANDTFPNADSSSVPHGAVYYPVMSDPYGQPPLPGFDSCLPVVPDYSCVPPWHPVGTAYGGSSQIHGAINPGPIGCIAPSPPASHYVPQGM
Outline: (§1)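 Fragment (200 µM) or vehicle was incubated for 3 h with triplicate HEK293T lysate samples of 495 µg, which were then treated with Biotin-Ahx-Ub-VS at 0.5 µM final for 1 h. Labelled DUBs were enriched on NeutrAvidin, digested with LysC and trypsin, and analysed by diaPASEF LC-MS/MS. Values are average log2 fragment/vehicle ratios from an unpaired t-test on global-median-normalised Spectronaut label-free quantities, using proteins with ≥2 unique peptides.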

[2] = biological target: ATXN3 (UniProt P54252)
Sequence of ATXN3 (P54252 whole entry): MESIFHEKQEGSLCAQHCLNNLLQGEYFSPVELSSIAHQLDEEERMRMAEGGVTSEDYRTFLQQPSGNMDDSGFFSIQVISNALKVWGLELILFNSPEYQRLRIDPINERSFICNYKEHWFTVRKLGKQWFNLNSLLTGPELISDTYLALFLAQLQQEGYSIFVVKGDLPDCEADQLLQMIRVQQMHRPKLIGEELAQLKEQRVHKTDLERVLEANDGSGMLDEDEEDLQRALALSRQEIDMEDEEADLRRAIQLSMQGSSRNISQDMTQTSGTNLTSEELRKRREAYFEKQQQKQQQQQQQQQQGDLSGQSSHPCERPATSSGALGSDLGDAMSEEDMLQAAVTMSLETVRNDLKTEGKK
Outline: as §1

[3] = biological target: T2, BAP1 (UniProt Q92560)
T2 sequence (whole entry): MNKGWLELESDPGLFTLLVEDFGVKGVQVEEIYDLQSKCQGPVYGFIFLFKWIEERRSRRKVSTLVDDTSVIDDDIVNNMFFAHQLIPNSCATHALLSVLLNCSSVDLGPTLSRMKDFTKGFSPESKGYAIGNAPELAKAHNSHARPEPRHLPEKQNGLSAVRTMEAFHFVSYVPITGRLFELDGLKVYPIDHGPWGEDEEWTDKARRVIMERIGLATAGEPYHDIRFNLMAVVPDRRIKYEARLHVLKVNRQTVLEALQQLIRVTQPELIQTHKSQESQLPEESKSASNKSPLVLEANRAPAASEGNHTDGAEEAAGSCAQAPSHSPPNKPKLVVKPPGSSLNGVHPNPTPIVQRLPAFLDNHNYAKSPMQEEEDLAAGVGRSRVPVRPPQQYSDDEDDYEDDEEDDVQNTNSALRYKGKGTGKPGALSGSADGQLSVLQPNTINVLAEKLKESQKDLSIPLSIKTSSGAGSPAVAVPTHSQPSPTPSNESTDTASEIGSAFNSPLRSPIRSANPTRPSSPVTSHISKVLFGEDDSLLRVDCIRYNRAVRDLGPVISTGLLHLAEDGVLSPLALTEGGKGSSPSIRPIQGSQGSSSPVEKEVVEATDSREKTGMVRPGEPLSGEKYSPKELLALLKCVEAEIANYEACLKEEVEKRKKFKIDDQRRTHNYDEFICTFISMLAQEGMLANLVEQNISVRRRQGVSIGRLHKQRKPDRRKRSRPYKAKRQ
Outline: as §1

[4] = biological target: EIF3F (UniProt O00303)
Sequence of EIF3F (O00303 whole entry): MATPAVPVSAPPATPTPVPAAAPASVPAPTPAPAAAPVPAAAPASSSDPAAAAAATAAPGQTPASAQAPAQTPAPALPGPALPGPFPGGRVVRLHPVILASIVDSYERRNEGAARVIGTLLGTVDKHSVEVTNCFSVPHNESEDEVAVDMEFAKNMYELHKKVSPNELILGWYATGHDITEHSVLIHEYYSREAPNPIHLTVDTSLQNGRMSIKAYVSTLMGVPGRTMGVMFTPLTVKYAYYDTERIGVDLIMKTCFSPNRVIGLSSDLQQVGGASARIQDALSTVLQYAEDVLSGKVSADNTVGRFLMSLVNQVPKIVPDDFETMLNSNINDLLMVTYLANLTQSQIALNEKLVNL
Outline: as §1

[5] = biological target: EIF3H (UniProt O15372)
Sequence of EIF3H (O15372 whole entry): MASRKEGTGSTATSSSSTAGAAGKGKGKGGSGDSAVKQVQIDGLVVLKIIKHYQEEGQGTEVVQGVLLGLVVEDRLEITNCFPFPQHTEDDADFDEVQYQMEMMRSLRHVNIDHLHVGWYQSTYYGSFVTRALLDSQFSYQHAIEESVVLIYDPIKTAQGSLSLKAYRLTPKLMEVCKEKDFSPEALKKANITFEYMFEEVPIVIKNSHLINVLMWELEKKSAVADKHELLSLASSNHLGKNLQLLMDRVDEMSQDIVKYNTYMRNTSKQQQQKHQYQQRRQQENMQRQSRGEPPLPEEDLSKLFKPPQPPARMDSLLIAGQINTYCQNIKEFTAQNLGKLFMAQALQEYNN
Outline: as §1

[6] = biological target: T3, FAM105A (UniProt Q9NUU6)
T3 sequence (whole entry): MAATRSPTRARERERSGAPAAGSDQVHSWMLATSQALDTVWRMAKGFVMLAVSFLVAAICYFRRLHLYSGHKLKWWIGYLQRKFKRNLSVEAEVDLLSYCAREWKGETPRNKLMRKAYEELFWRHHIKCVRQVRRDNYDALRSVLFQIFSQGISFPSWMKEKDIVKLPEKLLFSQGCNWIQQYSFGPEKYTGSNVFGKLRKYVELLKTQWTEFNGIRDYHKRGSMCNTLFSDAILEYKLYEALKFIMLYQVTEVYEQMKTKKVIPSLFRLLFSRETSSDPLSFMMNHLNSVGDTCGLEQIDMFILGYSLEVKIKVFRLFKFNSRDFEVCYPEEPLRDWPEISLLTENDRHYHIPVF
Outline: as §1

[7] = biological target: OTUB1 (UniProt Q96FW1)
Sequence of OTUB1 (Q96FW1 whole entry): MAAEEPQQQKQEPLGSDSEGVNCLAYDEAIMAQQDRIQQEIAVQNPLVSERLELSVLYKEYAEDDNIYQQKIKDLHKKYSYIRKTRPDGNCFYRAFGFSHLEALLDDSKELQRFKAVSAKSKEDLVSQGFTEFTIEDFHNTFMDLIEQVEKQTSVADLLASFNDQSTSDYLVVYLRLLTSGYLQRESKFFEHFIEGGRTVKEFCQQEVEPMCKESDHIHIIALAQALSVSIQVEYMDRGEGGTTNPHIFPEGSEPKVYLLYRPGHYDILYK
Outline: as §1

[8] = biological target: T4, OTUD4 (UniProt Q01804)
T4 sequence (whole entry): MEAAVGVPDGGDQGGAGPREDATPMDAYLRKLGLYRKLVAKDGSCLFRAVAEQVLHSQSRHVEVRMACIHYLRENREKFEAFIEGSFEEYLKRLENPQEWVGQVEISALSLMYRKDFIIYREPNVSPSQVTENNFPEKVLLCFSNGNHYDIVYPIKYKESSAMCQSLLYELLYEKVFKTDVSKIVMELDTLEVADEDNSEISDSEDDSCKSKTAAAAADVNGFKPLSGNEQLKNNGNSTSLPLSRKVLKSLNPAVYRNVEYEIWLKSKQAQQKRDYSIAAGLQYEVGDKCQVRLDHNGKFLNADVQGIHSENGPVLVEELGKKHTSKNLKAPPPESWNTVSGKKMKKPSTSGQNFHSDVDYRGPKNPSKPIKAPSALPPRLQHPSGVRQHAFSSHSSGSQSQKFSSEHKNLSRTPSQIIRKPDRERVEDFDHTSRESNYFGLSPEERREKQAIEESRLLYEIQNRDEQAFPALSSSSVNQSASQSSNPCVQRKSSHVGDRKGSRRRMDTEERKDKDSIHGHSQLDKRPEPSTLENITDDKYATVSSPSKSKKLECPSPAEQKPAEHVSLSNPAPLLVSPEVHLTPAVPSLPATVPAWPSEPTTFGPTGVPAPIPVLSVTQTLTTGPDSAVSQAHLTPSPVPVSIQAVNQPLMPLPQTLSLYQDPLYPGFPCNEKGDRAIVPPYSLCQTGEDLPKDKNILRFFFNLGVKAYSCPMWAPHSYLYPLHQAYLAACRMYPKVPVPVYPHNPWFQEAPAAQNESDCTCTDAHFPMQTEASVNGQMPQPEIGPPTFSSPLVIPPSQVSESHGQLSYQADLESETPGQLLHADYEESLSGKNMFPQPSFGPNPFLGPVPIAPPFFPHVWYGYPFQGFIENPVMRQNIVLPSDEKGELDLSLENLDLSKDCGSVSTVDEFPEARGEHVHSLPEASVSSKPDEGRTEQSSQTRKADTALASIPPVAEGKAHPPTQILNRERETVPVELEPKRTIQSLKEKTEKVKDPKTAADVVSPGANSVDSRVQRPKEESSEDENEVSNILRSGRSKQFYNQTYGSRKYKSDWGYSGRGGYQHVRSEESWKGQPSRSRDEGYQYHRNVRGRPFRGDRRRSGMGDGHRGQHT
Outline: as §1

[9] = biological target: T5, OTUD5 (UniProt Q96G74)
T5 sequence (whole entry): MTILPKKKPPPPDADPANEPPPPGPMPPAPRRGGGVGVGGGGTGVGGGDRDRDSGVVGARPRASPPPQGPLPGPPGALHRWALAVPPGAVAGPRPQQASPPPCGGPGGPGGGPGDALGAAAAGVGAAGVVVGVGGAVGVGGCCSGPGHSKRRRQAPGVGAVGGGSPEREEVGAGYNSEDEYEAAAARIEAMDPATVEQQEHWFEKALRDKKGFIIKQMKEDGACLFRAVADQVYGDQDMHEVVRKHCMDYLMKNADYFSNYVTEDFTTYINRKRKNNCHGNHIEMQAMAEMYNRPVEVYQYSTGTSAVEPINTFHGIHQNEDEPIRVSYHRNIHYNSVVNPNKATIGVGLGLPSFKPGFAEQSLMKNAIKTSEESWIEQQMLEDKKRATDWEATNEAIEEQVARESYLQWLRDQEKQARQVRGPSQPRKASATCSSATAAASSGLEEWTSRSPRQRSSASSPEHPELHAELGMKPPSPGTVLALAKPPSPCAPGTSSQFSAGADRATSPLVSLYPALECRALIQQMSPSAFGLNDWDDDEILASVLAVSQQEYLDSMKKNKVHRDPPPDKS
Outline: as §1

Measured: log2 ratio of Biotin-Ahx-Ub-VS probe labelling

Cc1n[nH]c(=O)c2c(NC(=O)CCl)oc(C)c12
inactive: [1] 0.211 | [2] 0.117 | [3] 0.169 | [4] 0.173 | [5] 0.156 | [6] -0.0353 | [7] 0.329 | [8] 0.0677 | [9] -0.187
